Experimental data from PubChem BioAssay AID1159580 (chemical genetic matrix, 2015).
Several values for one entry are separate records, joined by “and”; a condition that tells them apart may be missing. Identical values can stand only once. The whole screen tested about 5,500 compounds, of which about 2,000 (36%) were called active. Another 18% or so got no clear call; they are omitted. Rule as the data show it: active = normalized growth mostly below about 0.91 (no sharp cut-off); inconclusive = no clear call, values can overlap the other calls; inactive = mostly above about 0.92. The list shows a part of the results.

Assay: chemical genetic growth profiling, strain panel (AID 1159580);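 also: tested at 20 µM; growth read once vehicle control cultures reached saturation at 30 °C; 1 = growth at the plate median or of vehicle wells; lower values mean less growth of the strain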
Conditions: S. cerevisiae deletion strains, growth OD

Measured: normalized growth

CNC[C@H](O)c1cccc(O)c1
inactive: locus YAL013W, strain DEP1, active compounds read low 1.01 | locus YAL021C, strain ccr4, active compounds read low 0.979 | locus YAL026C, strain drs2, active compounds read low 0.997 | locus YAL030W, strain snc1, active compounds read low 0.986 | locus YBL061C, strain skt5, active compounds read low 0.988 | locus YBR009C, strain hhf1, active compounds read low 0.995 | locus YBR021W, strain FUR4, active compounds read low 1 | locus YBR023C, strain chs3, active compounds read low 0.986 | locus YBR171W, strain sec66, active compounds read low 0.98 | locus YBR229C, strain ROT2, active compounds read low 1.01 | locus YBR231C, strain swc5, active compounds read low 0.967 | locus YBR279W, strain paf1, active compounds read low 0.991 | locus YCL011C, strain gbp2, active compounds read low 1 | locus YCL016C, strain dcc1, active compounds read low 0.983 | locus YCL029C, strain bik1, active compounds read low 1.02 | locus YCL069W, strain vba3, active compounds read low 0.991 | locus YCR088W, strain abp1, active compounds read low 0.986 | locus YDL005C, strain med2, active compounds read low 0.968 | locus YDL035C, strain GPR1, active compounds read low 1.01 | locus YDL040C, strain nat1, active compounds read low 0.984 | locus YDL074C, strain BRE1, active compounds read low 1.01 | locus YDL101C, strain DUN1, active compounds read low 1.01 | locus YDL134C, strain PPH21, active compounds read low 1.01 | locus YDL185W, strain tfp1, active compounds read low 1.02 | locus YDL192W, strain arf1, active compounds read low 1.02 | locus YDR001C, strain nth1, active compounds read low 0.991 | locus YDR069C, strain doa4, active compounds read low 0.982 | locus YDR101C, strain arx1, active compounds read low 1.02 | locus YDR137W, strain rgp1, active compounds read low 0.966 | locus YDR150W, strain NUM1, active compounds read low 1.01 | locus YDR159W, strain sac3, active compounds read low 0.981 | locus YDR162C, strain NBP2, active compounds read low 1.01 | locus YDR195W, strain ref2 0.91 | locus YDR297W, strain sur2, active compounds read low 0.981 | locus YDR318W, strain mcm21, active compounds read low 1.02 | locus YDR334W, strain swr1, active compounds read low 0.982 | locus YDR335W, strain msn5, active compounds read low 0.99 | locus YDR388W, active compounds read low 1.01 | locus YDR392W, strain spt3, active compounds read low 1 | locus YDR502C, strain sam2, active compounds read low 1.01 | locus YEL003W, strain gim4, active compounds read low 0.989 | locus YEL037C, strain rad23, active compounds read low 0.984 | locus YEL061C, strain CIN8 (second series), active compounds read low 0.99 | locus YEL061C, strain CIN8, active compounds read low 1.01 | locus YER015W, strain faa2, active compounds read low 0.969 | locus YER016W, strain bim1, active compounds read low 0.981 | locus YER110C, active compounds read low 1.02 | locus YER111C, strain swi4, active compounds read low 0.988 | locus YER155C, strain BEM2 (second series), active compounds read low 0.953 | locus YER155C, strain BEM2, active compounds read low 1 | locus YER167W, strain BCK2, active compounds read low 1.01 | locus YFR010W, strain ubp6, active compounds read low 0.976 | locus YGL078C, strain dbp3, active compounds read low 1.01 | locus YGL086W, strain mad1, active compounds read low 1 | locus YGL167C, strain pmr1, active compounds read low 0.983 | locus YGL173C, strain kem1, active compounds read low 0.955 | locus YGL227W, strain vid30, active compounds read low 0.971 | locus YGL240W, strain doc1, active compounds read low 0.95 | locus YGL248W, strain PDE1, active compounds read low 1 | locus YGL253W, strain hxk2, active compounds read low 1.01 | locus YGR078C, strain PAC10, active compounds read low 0.996 | locus YGR135W, strain pre9, active compounds read low 1 | locus YGR229C, strain SMI1, active compounds read low 0.992 | locus YGR252W, strain gcn5, active compounds read low 0.989 | locus YHR013C, strain ard1, active compounds read low 0.982 | locus YHR027C, strain rpn1, active compounds read low 0.99 | locus YHR030C, strain SLT2, active compounds read low 1 and 1.01 | locus YHR079C, strain IRE1 (second series), active compounds read low 1.02 | locus YHR079C, strain IRE1, active compounds read low 1.03 | locus YHR094C, strain hxt1, active compounds read low 1.02 | locus YHR129C, strain ARP1, active compounds read low 1.01 | locus YHR142W, strain chs7, active compounds read low 1 | locus YHR200W, strain rpn10, active compounds read low 1.02 | locus YIL066C, strain RNR3, active compounds read low 1.01 | locus YIL073C, strain SPO22, active compounds read low 1.04 | locus YIL125W, strain kgd1, active compounds read low 1.01 | locus YIR030C, strain dcg1, active compounds read low 1.01 | locus YJL092W, strain hpr5, active compounds read low 0.977 | locus YJL095W, strain BCK1 (second series), active compounds read low 0.98 | locus YJL095W, strain BCK1, active compounds read low 1.01 and 1.02 | locus YJL115W, strain asf1, active compounds read low 0.976 | locus YJL129C, strain trk1, active compounds read low 0.977 | locus YJL134W, strain LCB3, active compounds read low 1 | locus YJL154C, strain vps35, active compounds read low 0.987 | locus YJL164C, strain tpk1, active compounds read low 0.985 | locus YJL166W, strain qcr8, active compounds read low 0.956 | locus YJL168C, strain set2, active compounds read low 1.02 | locus YJL187C, strain SWE1 (second series), active compounds read low 1.01 | locus YJR043C, strain POL32, active compounds read low 0.996 | locus YJR066W, strain TOR1, active compounds read low 0.969 | locus YJR075W, strain HOC1, active compounds read low 1
